IDE act: boosts human insulin-degrading enzyme activity in HEK cells. P14735. FAbeta-B cleavage, fluorescence polarization; 0% vehicle, 100% cell-free pure enzyme wells. activation, % at 5.96 µM. 0.073% of 340,000 active;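 active = activation above the mean of all tested compounds plus 3 SD, set per screening campaign, cut at about 17% in these data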
ALR inh: inhibitors of human sulfhydryl oxidase ALR; AID 485317; purified ALR, DTT oxidation, H2O2 HRP-luminol luminescence; 3.8% of 290,000 active; P55789; inhibition, % (concentration not given with the values);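 active = mean replicate inhibition above about 79%, with every replicate also reaching it, limit read from the data; inconclusive = only one of the two criteria met; inactive = mean below limit and not every replicate reaching it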
Target sequence (P55789 whole entry, looked up): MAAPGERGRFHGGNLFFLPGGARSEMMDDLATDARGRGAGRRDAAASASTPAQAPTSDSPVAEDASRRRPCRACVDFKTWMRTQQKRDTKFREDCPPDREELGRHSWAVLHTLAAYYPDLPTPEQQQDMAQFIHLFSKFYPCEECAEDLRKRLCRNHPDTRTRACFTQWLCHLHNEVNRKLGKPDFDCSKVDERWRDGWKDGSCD
PolyA inhibitor: blocks polyadenylation in yeast reporter cells | 0.02% of 300,000 active | S. cerevisiae SKY197-pL101 polyadenylation reporter, beta-gal luminescence; efflux-impaired pdr1/pdr3 knockout yeast; score 100 = 6 SD above DMSO | activity score, % at 12 µM;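 active = lowest replicate activity score at least 50, where 100 means six control SD above control mean; inconclusive = lowest score under 50 but half or more replicates reach 50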;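 also: yeast exposed to compound for 9 h at 30 °C; higher score means more reporter readthrough which indicates perturbed polyadenylation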
CaV13 FRET inh: Primary screen for inhibitors of IQ motif and Ca2+-dependent inactivation inhibitor domain binding in CACNA1D, Förster resonance energy transfer in living cells, …; inhibition, % at 12.3 µM; AID 743397; HEK cells, CFP/YFP FRET ICDI-IQ, plate reader, 10 min; percent FRET-ratio fall versus neutral wells; 0.098% of 340,000 active;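 active = mean replicate inhibition of at least 30% and at least 1% of replicates passing that level; inconclusive = only one of the two criteria is met; inactive = neither criterion is met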;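 also: 0% = median of the neutral control wells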
IDE cell inh: cellular human IDE inhibition; P14735; HEK cells, FAbetaB cleavage, fluorescence polarization; inhibition, % at 5.59 µM; 0.41% of 320,000 active; AID 434962;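 active = percent inhibition above the average of all tested compounds plus 3 SD, set per screening campaign, cut at about 16% in these data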;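 also: IDE supplied by intact live HEK cells; FP after avidin binding of uncleaved biotin substrate so inhibition keeps polarization high; 0% = DMSO wells and 100% = 60 µM reference IDE inhibitor Ii1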
PfM18AAP inh: PfM18AAP enzyme inhibition. inhibition, % at 7.35 µM. AID 1822. recombinant PfM18AAP, H-Glu-NHMec fluorogenic cleavage. 1.2% of 290,000 active;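 active = inhibition above the campaign mean inhibition over all tested compounds plus 3 SD, cut at about 28% in these data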;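 also: 0% = plate median of test compound wells and 100% = 2 mM ZnCl2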
An asterisk follows results filed as active; u = inconclusive; x = not tested or not shown. Most compounds without a hit are left out; they make up all but 4.1% or so of the library.

SMILES | IDE act | ALR inh | PolyA inhibitor | CaV13 FRET inh | IDE cell inh | PfM18AAP inh
Cc1cccc(NC(=O)CCN2C(=O)C3C4C=CC(C4)C3C2=O)n1 (stereo unspecified) | -0.1 | x | -7.8 | -6.3 | 0.3 | -4.3
O=C(CCc1nc2ccccc2s1)OCC(=O)c1ccccc1 | 4.1 | -2.4 | -14.4 | -4.7 | 0.6 | 3.0
Cc1ccc(-c2nc3ncccn3c2Nc2ccc3c(c2)OCCO3)cc1 | -3.5 | 95.8* | 5.0 | -5.5 | 1.9 | 2.6
Cc1ccccc1/C=N/n1c(-c2ccccn2)n[nH]c1=S | 6.6 | x | -4.8 | -10.7 | 0.9 | 2.5
Cc1cc(OCC(=O)NCCCn2ccnc2)c2c(C)c(C)c(=O)oc2c1 | -6.4 | -4.7 | -10.0 | -15.0 | 3.2 | -4.1
COC(=O)C1=C(C)N(Cc2ccccc2)C(=NCc2cccc(Cl)c2)N[C@H]1c1cccc(F)c1 | 17.8* | -8.7 | x | x | 2.8 | x
CC(=O)Nc1ccc(NC(=O)CSC2=NCCS2)cc1 | 2.7 | x | 30.1 | x | x | 2.8
CCOC(=O)c1ccccc1-c1csc(N)n1 | 4.1 | 3.4 | 18.1 | -4.2 | 0.9 | -4.3
CC(C)(C)C(=O)OCc1nc(-c2ccc(C(F)(F)F)cc2)cs1 | -0.7 | -2.6 | 0.2 | -4.8 | -1.9 | 0.9
COc1cc(/C=N/NC(=O)c2ccccc2O)ccc1OC(=O)CC1SC(=O)NC1=O (stereo unspecified) | 3.9 | 88.1* | -4.0 | 0.7 | -1.0 | 16.2
O=C(/C=C/c1ccc(Br)cc1)NC(=S)NNC(=O)c1ccco1 | 0.6 | 98.5* | -39.2 | -5.2 | 6.3 | 19.4
CCOc1cc(N2CCOCC2)c(OCC)cc1NC(=O)CN1C(=O)N(C)C2(CCCCC2)C1=O | 2.8 | x | x | -4.6 | -0.8 | x
CC(C)(O)C#Cc1ccc([C@@H]2C[C@H]3CN(c4ccccc4)C(=O)[C@]34CCCN24)s1 | -3.1 | 91.5* | 1.5 | -16.5 | 1.3 | 1.3
Cc1ccc(S(=O)(=O)NCC2CCN(C(=O)C(=O)c3cc4ccccc4o3)CC2)cc1 | x | x | x | -9.0 | x | x
CS(=O)(=O)c1ccc(NC(=O)CCN2C(=O)NC3(CCCC3)C2=O)cc1 | 4.4 | -2.0 | x | -3.6 | -4.5 | x
O=[N+]([O-])c1ccc(COc2cccc(CN3CCOCC3)c2)cc1 | -0.1 | x | x | -5.6 | x | x
COc1cc(/C=C2\CCCc3c2nc2ccccc2c3C(=O)O)cc(Br)c1O | -6.7 | 96.6* | 1.6 | -4.9 | 2.8 | 12.9
Cc1csc(C)[n+]1CC(=O)c1ccccc1 | -3.0 | -17.8 | -6.9 | -1.6 | -4.1 | -7.2
Cc1nnc(SCC(=O)Nc2ccc(N3CCOCC3)cc2)n1Cc1ccccc1 | 7.2 | 98.7* | x | -5.5 | -4.9 | x
CCn1c(-c2cc(OC)c(OC)c(OC)c2)n[nH]c1=S | -3.1 | 96.8* | -4.9 | -5.4 | 5.0 | 9.8
CCC(C(=O)Nc1ccc(C(=O)Nc2ccccc2C(=O)O)cc1)c1ccccc1 (stereo unspecified) | 5.7 | 79.4* | 5.1 | x | x | -4.1
O=C(Nc1ccc(O)cc1)c1cccc(Oc2ccc([N+](=O)[O-])cc2)c1 | 4.8 | 98.8* | -8.9 | -1.8 | -0.6 | 1.3
CCCCn1c(N)c(N(CCC(C)C)C(=O)CSc2nncn2-c2ccccc2)c(=O)[nH]c1=O | 4.5 | x | x | -3.2 | 0.8 | x
CSc1nc(O)c(C(c2ccc(OC(C)C)cc2)c2c(O)nc(SC)[nH]c2=O)c(=O)[nH]1 | -7.8 | 23.2 | 7.1 | -3.6 | 3.6 | x
COc1cc(-c2nc3ccccn3c2/N=C/c2ccccc2)ccc1O | 2.3 | 84.4* | 24.6 | x | -1.7 | 7.7
SMILES | IDE act | ALR inh | PolyA inhibitor | CaV13 FRET inh | IDE cell inh | PfM18AAP inh
Cc1ccc2c(c1)NC(=O)c1cccnc1N2 | -0.6 | 98.4* | 14.9 | x | -5.5 | -72.4
O=C(CCc1nc(-c2ccccc2Cl)no1)NCc1ccco1 | 0.4 | x | 16.8 | -6.5 | 3.5 | 5.1
O=C(c1ccco1)N1CCN(C(=O)C2CCCc3c2[nH]c2ccc(Cl)cc32)CC1 (stereo unspecified) | 3.6 | 35.2 | 8.0 | -7.3 | -5.0 | 7.4
CCOC(=O)c1cc(-c2ccccc2)sc1NC(=O)CSc1nnc(N)s1 | -0.7 | 2.2 | -7.0 | 96.4* | 2.2 | 5.3
CN(C)NC1=CC(=[N+]2CCCC2)CC(C)(C)C1 | -0.5 | 25.5 | 7.4 | 9.2 | -4.2 | 1.4
O=C1CCN(CCc2ccccc2)CCN1[C@H](CSc1ccc(Br)cc1)c1ccccc1 | 3.5 | x | -4.7 | -7.2 | 3.7 | x
O=S(=O)(Nc1c(O)ccc2ccccc12)c1cccc2ccccc12 | -0.2 | 87.1* | 5.0 | x | 5.2 | x
Cc1cccc(-n2cc(-c3ccc([N+](=O)[O-])cc3)[nH]c2=S)c1 | -0.4 | x | -0.4 | -5.6 | 9.8 | 7.2
CCn1c(SCC(=O)Nc2ccc(N3CCOCC3)cc2)nnc1C1CC1 | 3.2 | 99.2* | x | -4.9 | 2.2 | x
C/C(=N\Nc1cccc(C(=O)O)c1)c1cc2ccccc2o1 | 1.0 | 98.8* | 11.8 | -18.3 | -0.6 | 14.1
CC(=O)Oc1ccc(N(C(C)=O)S(=O)(=O)c2ccc3ccccc3c2)cc1 | 0.6 | x | -13.6 | -18.4 | 1.8 | -5.3
CCC[C@@H]1CCCO[C@@](C(=O)NCCN2CCOCC2)(C(F)(F)F)C1 | 3.2 | -11.8 | 13.1 | -4.4 | -5.1 | x
COc1ccc(Nc2nc(N)nc(CN3CCN(c4ccc(F)cc4)CC3)n2)cc1 | 4.1 | 98.9* | -1.9 | -5.6 | 3.6 | 0.1
CCCN(CCC)CCCNC(=O)CS(=O)Cc1nc(-c2ccc(OC)c(OC)c2)oc1C (stereo unspecified) | -0.6 | 99.5* | 0.7 | -6.0 | 12.2 | -4.6
O=[N+]([O-])c1ccc(CSC2=NCCN2)cc1 | 0.9 | 99.1* | 2.5 | -20.5 | -3.6 | 5.3
COc1ccc2c(c1)c(C(=O)N/N=C/c1cccc(Br)c1)c(C)n2C | -6.3 | 3.4 | 9.0 | 0.2 | 17.5* | -3.5
CCn1ncc2c(=O)c(C(=O)c3ccccc3)c[nH]c21 | x | x | x | -4.6 | x | x
CCCCCN(C(=O)Cc1c(C)n(CCCCC)c2ccccc12)c1ccc(Oc2cccnc2)c(C)c1 | x | x | x | -8.7 | x | x
Cc1[nH]c2ccccc2c1C(c1ccccn1)N1CCC(C(N)=O)CC1 (stereo unspecified) | 1.9 | 97.8* | -10.4 | -5.7 | 1.8 | 4.3
COc1ccc(S(=O)(=O)CC2(O)CCN(C(=O)CC(C)C)CC2)cc1 | 1.0 | x | -18.5 | -6.1 | -0.9 | -11.5
Cc1cc(C=O)c2c(c1)C=CC1(Oc3ccccc3C(=O)N1C)O2 (stereo unspecified) | x | 17.8 | 7.1 | x | 25.2* | 3.0
O=C(NCCCN1CCOCC1)c1ccc2c(c1)N(Cc1ccccc1)C(=O)c1ccccc1S2 | 1.5 | 1.2 | 15.1 | -5.2 | 7.1 | 2.1

Assay outcomes as filed in PubChem.
